# Screen size: about 13,000 compounds; about 3,200 (25%) showed an effect of 50% or more. The list shows a part of the results.
# Tested on: P. falciparum stage V gametocytes
# Parameters: BacTiter-Glo ATP luminescence viability of purified stage V gametocytes in 384-well plates, per cent inhibition versus DMSO
# Settings: 48 h, 5 µM; inhibitor
row,SMILES,% Inhibition
1,Cc1ccc(NC(=O)NC2CCN(CCCCCNC(=O)/C=C/c3ccc(Cl)c(Cl)c3)CC2)cc1C [TCMDC-135708],-56.47%
2,CCCCN=C(N)c1ccc(OCCCCCOc2ccc(C(N)=NCCCC)cc2)cc1 [TCMDC-137617],33.37%
3,O=C(/C=C/c1ccc(Cl)c(Cl)c1)NCCCCCN1CCC(c2[nH]nc(-c3ccccc3)c2Br)CC1 [TCMDC-139448],-19.71%
4,Cc1cc(NC(=O)c2ccc(S(=O)(=O)N(Cc3ccccc3)C(C)C)cc2)no1 [TCMDC-123547],-7.124%
5,O=C(Nc1cc(Cl)ccc1O)c1cnn2c(C(F)(F)F)cc(-c3cccs3)nc12 [TCMDC-125807],-56.02%
6,COc1cc(C(F)(F)F)nc2c(CNCCCNc3cc(=O)c4ccccc4[nH]3)scc12 [TCMDC-141145],-12.37%
7,O=C(Nc1cccc(F)c1)NC1CCN(CCCCCNC(=O)C2CC2c2ccc(Cl)c(Cl)c2)CC1 (stereo not shown) [TCMDC-136248],79.62%
8,NCc1cccc(-c2cccc(CNC3CCN(Cc4ccccc4)CC3)c2)c1 [TCMDC-140477],86.14%
9,COc1ccc(CNc2cc(C)nc3sc4c(c23)CCC2(C4)OCCO2)cc1 [TCMDC-138981],-1.212%
10,CN1CCN(c2cccc(NC(=O)c3ccc(-c4ccc(C#N)cc4)cc3)c2)CC1 [TCMDC-138669],-26.05%
11,O=C(Nc1ccc(OC2CCN(Cc3ccc(F)cc3)C2)c(Cl)c1)c1ccccc1 (stereo not shown) [TCMDC-133762],42.11%
12,C=CCc1cc(Cc2cnc(N)nc2N)cc(CCC)c1OC [TCMDC-138039],23.16%
13,CCC1(C)N=C(N)N=C(N)N1c1ccccc1 (stereo not drawn) [TCMDC-131294],1.322%
14,Cc1ccc(Nc2nc(C)cc(NC3CCN(C)CC3)n2)cc1 [TCMDC-133997],39.13%
15,COc1ccc(NC(=O)/C=C/c2ccccc2Cl)cc1OCCN1CCC(O)(c2ccc(Cl)c(C(F)(F)F)c2)CC1 [TCMDC-140918],-10.77%
16,COC(=O)c1cccc(CNCc2ccc(-c3ccc(-c4nc5cc(C(F)(F)F)ccc5[nH]4)cc3)cc2)c1.O=C(O)C(F)(F)F [TCMDC-132954],-38.93%
17,CN(C)c1ccc(CN2CCC(CNC(=O)c3cc(-c4ccccc4F)cs3)C2)cc1.O=C(O)C(F)(F)F (stereo not shown) [TCMDC-134453],72.61%
18,CC(C)(C)c1ccc(OCC(=O)NC2CCN(c3ccnc4cc(Cl)ccc34)C2)cc1 (stereo not shown) [TCMDC-133670],64.95%
19,S=C(NCCN1CCOCC1)Nc1ccccc1 [TCMDC-123845],-18.32%
20,CC1(C)N=C(N)N=C(N)N1OCc1ccc2ccccc2c1 [TCMDC-125513],17.08%
21,Cc1cc(N[C@@H](Cc2ccccc2)C(=O)NCCOc2ccccc2)nc(NCCOc2ccccc2)n1 [TCMDC-134759],76.97%
22,Cc1nccn1Cc1cc(C(C)(C)C)c(O)c(C(C)(C)C)c1 [TCMDC-131329],-8.756%

# — paper PMC4552634, “A New Set of Chemical Starting Points with Plasmodium falciparum Transmission-Blocking Potential for Antimalarial Drug Discovery” (PLoS ONE, 2015)
